In PubChem BioAssay (Tox21):
Inconclusive results are not listed. A number with no mark means an inactive call. Calls of active or inactive are those of the source. Calls come from the whole dose curve; as a rule, active = well fitted inhibition curve with a large enough effect in the signal ratio in the repeat runs (not every such curve was filed as active); inconclusive = weak or mixed curves, or effect the other way; inactive = no such curve, though single readings can be large or run the other way; the % refers to the signal ratio.

What follows are compounds tested against Estrogen receptor beta (Homo sapiens) (UniProt Q92731) (assay: qHTS assay to identify small molecule antagonists of the estrogen receptor beta (ER-beta) signaling pathway (AID 1259378)). Settings: ER-beta-UAS-bla HEK293T, beta-lactamase FRET ratio, 16 h; series mostly up to 92.4 µM.
Chain of Estrogen receptor beta (Homo sapiens) (Q92731 whole entry, looked up): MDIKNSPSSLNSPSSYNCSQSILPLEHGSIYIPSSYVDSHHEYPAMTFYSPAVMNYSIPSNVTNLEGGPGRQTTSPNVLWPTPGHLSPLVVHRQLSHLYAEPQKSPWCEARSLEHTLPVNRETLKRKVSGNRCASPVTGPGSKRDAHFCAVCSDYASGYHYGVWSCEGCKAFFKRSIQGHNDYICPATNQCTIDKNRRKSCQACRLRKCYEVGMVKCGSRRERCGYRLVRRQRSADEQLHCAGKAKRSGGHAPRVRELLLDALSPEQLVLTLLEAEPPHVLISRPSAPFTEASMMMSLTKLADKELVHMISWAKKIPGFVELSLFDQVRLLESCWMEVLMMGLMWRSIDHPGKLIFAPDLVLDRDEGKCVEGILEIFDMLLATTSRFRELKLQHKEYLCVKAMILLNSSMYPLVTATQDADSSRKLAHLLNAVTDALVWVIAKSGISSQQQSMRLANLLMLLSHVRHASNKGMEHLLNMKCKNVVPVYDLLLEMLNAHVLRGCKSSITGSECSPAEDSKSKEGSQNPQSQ
Description: National Center for Advancing Translational Sciences [NCATS]
NIH Chemical Genomics Center [NCGC]
U.S. Environmental Protection Agency [EPA]
National Institutes of Environmental Health Sciences [NIEHS]
National Toxicology Program [NTP]
U.S. Food and Drug Administration [FDA]
Estrogen receptor (ER), a nuclear hormone receptor, plays an important role in development, metabolic homeostasis and reproduction. Two subtypes of ER, ER-alpha and ER-beta, have similar expression patterns with some uniqueness in both types. Endocrine disrupting chemicals (EDCs) and their interactions with steroid hormone receptors like ER causes disruption of normal endocrine function. To identify the compounds that inhibit ER signaling, an ER-beta-UAS-bla GripTite cell line (Life Technologies, Madison, WI, USA) containing a beta-lactamase reporter gene under the control of an UAS response element was used to screen Tox21 10K compound library.
Tox21 Assay Protocol Summary:
ER-beta-UAS-bla HEK293T cells were dispensed at 2,000 cells/4 uL of assay medium containing 2% charcoal stripped FBS per well into black wall/clear-bottom 1536-well plates using a Multidrop Combi (ThermoFisher Scientific, Waltham, MA) dispenser. After the assay plates were incubated at a 37C and 5% CO2 for 6 hr, 23 nL of compounds dissolved in DMSO, positive controls or DMSO only was transferred to the assay plate by a Pintool station (Kalypsys, San Diego, CA), followed by addition of 1 uL (1nM as final concentration) of 17-beta-estradiol (E2) in assay medium using a BioRAPTR FRD (Flying Reagent Dispenser, Aurora Discovery, San Diego, CA). The plates were incubated at 37C and 5% CO2 for 16 hr. Then 1 uL of LiveBLAzerTM B/G FRET substrate was added using a Flying Reagent Dispenser, the plates were incubated at room temperature for 2 hours, and fluorescence intensity was measured by an Envision plate reader (PerkinElmer, Shelton, CT).
% is set by controls: 0 for no effect and ±100 for the full control effect.

SMILES	outcome	activity, negative = inhibition
FC1(F)C(F)(F)C(F)(F)C2(F)C(F)(F)C(F)(F)C(F)(F)C(F)(F)C2(F)C1(F)F (stereo not given)	inactive	
CC(C)(C)c1nnc(NS(=O)(=O)c2ccccc2)s1	inactive	
CN1CC(=O)NC1=N	inactive	
CC(=O)OCC(CCn1cnc2cnc(N)nc21)COC(C)=O	inactive	
NCCCNCCSP(=O)(O)O		13.1% [at 8.39 µM]
CC(=O)OCC(=O)[C@@]1(O)CC[C@H]2[C@@H]3CCC4=CC(=O)CC[C@]4(C)[C@H]3C(=O)C[C@@]21C	inactive	
CCc1cccc2c(CCO)c[nH]c12	inactive	
CC1(C)CO[C@@H](CC(=O)O)CN1	inactive	
CCCCOCCOCCOCCCC	inactive	
CC(C)=CCCC(C)CC(=O)O (stereo not given)	inactive	
Cc1ccc(=O)n(-c2ccccc2)c1	inactive	
COCCc1ccc(OCC(O)CNC(C)C)cc1 (stereo not given)	inactive	
CC(C)OC(=O)c1ccccc1	inactive	
Nc1cc(=O)[nH]c(N)n1	inactive	
CCO/C([O-])=N/c1c[n+](N2CCOCC2)no1	inactive	
COC(=O)c1c(Cl)c(Cl)c(C(=O)OC)c(Cl)c1Cl	inactive	
COc1nc(N)nc2c1ncn2[C@@H]1O[C@H](CO)[C@@H](O)[C@@H]1O	inactive	
CC(C[N+](C)(C)C)OC(N)=O (stereo not given)	inactive	
O=C(O)CNC(=O)c1ccc([N+](=O)[O-])cc1	inactive	
Oc1ccc(C2CNCCc3c2cc(O)c(O)c3Cl)cc1 (stereo not given)	inactive	

SMILES	outcome	activity, negative = inhibition
N=C(N)c1ccccc1	inactive	
O=C[C@H](O)[C@@H](O)[C@H](O)[C@H](O)CO	inactive	
COC(=O)CCSCCC(=O)OC	inactive	
CCOC(=O)C(=O)OCC	inactive	
OC1CCCCC1c1ccccc1 (stereo not given)	inactive	
CCOc1ccc(C(=O)OCCN(CC)CC)cc1	inactive	
COC(C)(C)CCCC(C)CC=O (stereo not given)	inactive	
COCCCOCCCOC	inactive	
CC(C)c1cc2c(cc1S(=O)(=O)O)[C@@]1(C)CCC[C@@](C)(C(=O)O)[C@@H]1CC2	inactive	
O=C(O)COc1nn(Cc2ccccc2)c2ccccc12	inactive	
CCOC(=O)c1cccc(N)c1	inactive	
CS(=O)(=O)O	inactive	
COc1ccccc1OCC(O)CN1CCN(CC(=O)Nc2c(C)cccc2C)CC1 (stereo not given)	inactive	
N=c1nc(N2CCCCC2)cc(N)n1O	inactive	
NCCc1cnc[nH]1	inactive	
CC(=O)OCC(=O)[C@@]1(O)CCC2C3CCC4=CC(=O)CC[C@]4(C)C3[C@@H](O)C[C@@]21C (stereo not given in full)	inactive	
O=C(O)CCCl	inactive	
CC(C)CNCC(C)C	inactive	
CCOC(=O)Nc1ccc(NCc2ccc(F)cc2)nc1N	inactive	
Nc1ccc(S(=O)(=O)Nc2ccnn2-c2ccccc2)cc1		0.746% [at 19 µM]
